Records with an inconclusive call do not appear. A call without a number means that no potency is given here. Values without a mark were called inactive. The source made the active and inactive calls. Calls follow the shape of the dose curve; as a rule, active = well fitted cell-killing curve with a large enough effect in the repeat runs; inconclusive = weak or mixed curves, or effect the other way; inactive = flat fitted curve, though single readings scatter.

This assay is described as follows: qHTS assay to identify small molecule agonists of the constitutive androstane receptor (CAR) signaling pathway - cell viability counter screen (AID 1224836). Also: nearly all actives have a fitted effect of over 45% in size. Conditions: HepG2-CYP2B6-hCAR viability, CellTiter-Fluor, 23 h, PK11195 added to every well; series mostly up to 92.4 µM. An excerpt: U.S. Tox21 Program National Center for Advancing Translational Sciences [NCATS] NIH Chemical Genomics Center [NCGC] U.S. Environmental Protection Agency [EPA] National Institutes of Environmental Health Sciences [NIEHS] National Toxicology Program [NTP] U.S. Food and Drug Administration [FDA] Tox21 Assay Overview: The constitutive androstane receptor (CAR) is a nuclear receptor which regulates multiple drug metabolizing enzymes (DMEs) and transporters. Activating CAR will generally increase the transcription and subsequent translation of CYP2B6 and CYP3A4. These two DMEs represent about 50% of the drug metabolizing potential in the body. […] Recently, there have also been studies performed indicating CARs role in energy metabolism and cancer therapy. Therefore, inducing CARs activity could have a potential effect on diabetes and cancer. Identifying environmental toxins and compounds which modulate CAR, through the use of the Tox21 10K compound collection, will be an important step in determining the toxicity and potential therapeutic effects these factors will have on the human body. To differentiate true CAR agonists from cytotoxic substances, the assay is multiplexed with a cell viability assay.
Tox21 Assay Protocol Summary: A double-stable (hCAR and CYP2B6-2.2kb) transfected cell line, derived from human hepatoma (HepG2) cells, was utilized for the duration of the quantitative high-throughput screens. The HepG2-CYP2B6-hCAR cells were dispensed at 2500 cells/4 uL/well in 1536-well white solid bottom plates using a Multidrop Combi. After the assay plates were incubated at 37 C/5% CO2 for 4 hrs, 23 nL of compounds at 15 concentrations (from 5-48 columns) or positive control (from 1 to 4 columns) were transferred to the assay plates using a Pintool station. One uL of PK11195 (final concentration = 0.75 uM) was added, using a Flying Reagent Dispenser, inside each well. After a 23 hr incubation period at 37 C/5% CO2, 1 uL of CellTiter-Fluor reagent was added into each well of the assay plates using a Flying Reagent Dispenser. The fluorescence intensity in the plates was then measured using a ViewLux plate reader.
In general terms: qHTS replaces the single test concentration by a dilution series.
On to `Cc1ncc(CO)c(C=O)c1O`, for which the Potency entry was “inactive”.
On the same count and under the same terms, the result for `CN(C)c1ccc(C(c2ccccc2)c2ccc(N(C)C)cc2)cc1` reads “inactive”; that for `O=C(Nc1ccc(S(=O)(=O)N2CCOCC2)cc1)c1cc(Cl)ccc1NS(=O)(=O)c1ccc(Cl)s1`, “inactive”; that for `Cc1cccc(C)c1NC(=O)CN(CC(=O)O)CC(=O)O`, “inactive”.
With `O=C1CCCCCCCCCCCC(=O)OCCO1`, the Potency entry is “inactive”.
On the same count and under the same terms, the result for `Cn1c(=O)cc(Oc2ccc(F)cc2F)c2cnc(NCC(C)(C)O)nc21` reads “inactive”.
On the same count and under the same terms, under `CC1=CC[C@H](C(C)C)C=C1` stands “inactive”; under `CN(C)CCN(Cc1ccccc1)c1ccccn1`, “inactive”.
As to `CN1C[C@H]2c3ccccc3Oc3ccc(Cl)cc3[C@@H]2C1`, the Potency entry is “inactive”.
For `CN(C)CCCN1c2ccccc2Sc2ccccc21`, the Potency entry is “inactive”.
For the compound `CCN(CC)CCOC(=O)C(Cc1cccc2ccccc12)CC1CCCO1` (stereo not given), the Potency result is “inactive”.
On the same count and under the same terms, the result for `CCCCCC[C@@H](O)C/C=C\CCCCCCCC(=O)OC` reads “inactive”.
On the same count and under the same terms, the result for `Cc1ccccc1S(=O)(=O)O` reads “inactive”; that for `CCC(CC)Nc1ccc(C)c(C)c1`, “inactive”; that for `CC(C)CC(=O)C1C(=O)c2ccccc2C1=O`, “inactive”.
The same measure, in the same setting: under `COc1cc(C(=O)OCCCN2CCCN(CCCOC(=O)c3cc(OC)c(OC)c(OC)c3)CC2)cc(OC)c1OC` stands “inactive”.
For the compound `O=C(NCCO[N+](=O)[O-])c1cccnc1`, the Potency entry is “inactive”.
On to `C/C=C/C(=O)CC`, for which the viability change, negative = cytotoxic was 4.38% [at 19 µM].
Regarding `c1ccc(-c2ccccn2)nc1`, the Potency result was “inactive”.
The same measure, in the same setting: the result for `Cc1c(N)cccc1[N+](=O)[O-]` reads “inactive”.
Turning to `CN(C)C(=O)NC1(c2ccccc2)CCN(CC[C@@]2(c3ccc(F)c(F)c3)CN(C(=O)c3ccccc3)CCO2)CC1`, the Potency result is “inactive”.
On to `CCCCC(CC)COC(=O)COc1ccc(Cl)cc1Cl` (stereo not given), for which the Potency result was “inactive”.
Same read-out and setting: under `CCCCC1=NC2(CCCC2)C(=O)N1Cc1ccc(-c2ccccc2-c2nn[nH]n2)cc1` stands “inactive”.
As to `Nc1cc(C(=O)O)c(O)c(S(=O)(=O)O)c1`, the Potency result was “inactive”.
Regarding `C[N+](C)(C)CCOC(=O)CCC(=O)OCC[N+](C)(C)C`, the Potency result was “inactive”.
On the same count and under the same terms, the result for `O=P(O)(OCc1ccccc1)OCc1ccccc1` reads “inactive”; that for `CC(=O)c1ccc2c(c1)N(CCCN(C)C)c1ccccc1S2`, “inactive”; that for `Nc1ccc(S(=O)(=O)Nc2ccccc2)cc1`, “inactive”.
Same read-out and setting: under `CCOC(=O)C(=O)CCc1ccccc1` stands “inactive”.
On the same count and under the same terms, the result for `NC(=O)C(c1ccccc1)(c1ccccc1)[C@@H]1CCN(CCc2ccc3c(c2)CCO3)C1` reads “inactive”.
As for `COc1ccnc(CS(=O)c2nc3ccc(OC(F)F)cc3[nH]2)c1OC` (stereo not given), the Potency entry is “inactive”.
On to `CCCCCCCC/C=C\CCCCCCCC(=O)OCC`, for which the Potency result is “inactive”.
On the same count and under the same terms, under `CCCCCCCN` stands “inactive”; under `Cc1oc2c(NC(=O)c3c(Cl)cccc3Cl)cccc2c1C(C)(C)O`, “inactive”.
Consider `COc1ccc2cccc(CCNC(C)=O)c2c1`, for which the Potency entry was “inactive”.
`Cc1cc(N)c2cc(NC(=O)Nc3ccc4nc(C)cc(N)c4c3)ccc2n1`: the Potency result is “inactive”.
Regarding `CC(COCCO)OCCO` (stereo not given), the Potency result is “inactive”.
With `O=[N+]([O-])c1ccc2[nH]ncc2c1`, the Potency entry was “inactive”.
The same measure, in the same setting: under `C[N+]1(CC2COC(c3ccccc3)(C3CCCCC3)O2)CCCCC1` (stereo not given) stands “inactive”; under `CCCCCCCCCCCCCCOS(=O)(=O)O`, “inactive”.
